MITF primary – MITF inhibitors, primary screen, biochemical, AlphaScreen, human. Microphthalmia-associated transcription factor (Homo sapiens), O75030. AlphaScreen MITF homodimerization, bead proximity signal. inhibition, % at 2.6 µM. 650,000 tested, 0.91% active; in the data active = inhibition above about 50%;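 also: 0% = vehicle wells with protein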
Target sequence (O75030 whole entry, looked up): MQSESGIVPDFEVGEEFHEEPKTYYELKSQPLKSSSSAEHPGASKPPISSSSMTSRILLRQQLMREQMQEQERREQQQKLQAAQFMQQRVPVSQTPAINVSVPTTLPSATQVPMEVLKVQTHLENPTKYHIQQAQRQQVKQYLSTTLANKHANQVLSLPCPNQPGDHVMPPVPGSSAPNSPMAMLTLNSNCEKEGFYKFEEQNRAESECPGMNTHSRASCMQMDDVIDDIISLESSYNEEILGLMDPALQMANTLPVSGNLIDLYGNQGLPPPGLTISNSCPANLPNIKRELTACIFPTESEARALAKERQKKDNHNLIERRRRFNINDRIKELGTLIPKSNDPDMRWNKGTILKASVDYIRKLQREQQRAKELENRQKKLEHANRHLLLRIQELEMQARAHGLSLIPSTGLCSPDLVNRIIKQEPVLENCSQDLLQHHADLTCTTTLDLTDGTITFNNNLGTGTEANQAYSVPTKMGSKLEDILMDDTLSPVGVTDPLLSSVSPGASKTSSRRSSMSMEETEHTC
FBW7 activator – FBW7 E3 ligase activators, primary screen, biochemical, AlphaScreen, human; 650,000 tested, 0.13% active; AlphaScreen FBW7–phospho-cyclin E peptide binding, activator screen; normalized activity (activation), % at 26.1 µM; F-box/WD repeat-containing protein 7 (Homo sapiens), Q969H0; in the data active = normalized activity above about 1.9%;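 also: purified mutant Fbw7 with reduced substrate affinity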
TEAD-YAP block – TEAD-YAP interaction inhibition, primary screen, TEAD-YAP interaction inhibitor project, luminescence, HEK-TIYL cells; TEAD-Gal4/YAP UAS-luciferase luminescence; inhibition, % at 9.12 µM; 640,000 tested, 1.4% active; AID 1259422, 2018; in the data active = inhibition above about 32%;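 also: 0% = median of test compound wells and 100% = reference inhibitor wells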
GPR151 ag – activators of human GPR151, primary screen, cell-based, PathHunter beta-arrestin, luminescence; G-protein coupled receptor 151 (Homo sapiens), Q8TDV0; PathHunter beta-arrestin GPR151 cells; activation, % at 11.2 µM; 650,000 tested, 1% active; AID 1508602, 2020; in the data active = activation above about 4.9%;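 also: 0% = median of compound wells and 100% = cells with positive control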
MITF inh conf – MITF inhibitors, retest of hits, confirmation, biochemical, AlphaScreen, triplicate | shares compounds with MITF primary | AlphaScreen MITF homodimerization, biotin/His-MITF beads | inhibition, % at 2.6 µM | 4,700 tested, 16% active | AID 1259372, 2018;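 active = inhibition above a cutoff derived from the DMSO control wells, cut at about 28% in these data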;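 also: 0% = MITF dimer wells with DMSO only; inhibitors lower the bead chemiluminescence by keeping MITF from dimerizing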
AS interf DR – AlphaScreen optical interference compounds, dose response, counter-screen, biochemical, HTS. IC50, µM. shares compounds with MITF primary. AlphaScreen optical interference counterscreen, cell-free. 480 tested, 6% active; call rule not given here
AlphaScreen intf2 – AlphaScreen optical interference compounds, counter-screen for MITF inhibitor project, biochemical, triplicate. LysRS AlphaScreen counterscreen, signal interference. inhibition, % at 2.6 µM. AID 1259376, 2018. shares compounds with MITF primary. 4,700 tested, 7.6% active;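 active = inhibition above a cutoff derived from the DMSO control wells, cut at about 30% in these data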
* marks the source's active call; other numbers are inactive results; x = no result shown. Hits are enriched below; roughly 3.4% of the tested compounds scored in any of these assays.

SMILES | MITF primary | FBW7 activator | TEAD-YAP block | GPR151 ag | MITF inh conf | AlphaScreen intf2 | others
CC(=C/C(=O)O)/C=C/c1ccoc1 | 75.0* | -0.7 | 9.2 | -0.4 | 56.9* | 9.6 | AS interf DR=>9.75
O=C(c1ccsc1)N1CCOc2ccc(CN3CCN(c4ccccc4)CC3)cc2C1 | 72.6* | -0.4 | -1.5 | -1.2 | -4.9 | -1.4
CC(C)Nc1nc(-c2ccc(Cl)cc2)c(S(C)(=O)=O)cc1C#N | 57.5* | 0.3 | -13.1 | 1.8 | 14.3 | 16.1
O=C(CN1CCCCC1)Nc1c2c(nc3ccccc13)CCCC2 | 65.7* | -0.2 | 4.3 | 0.6 | 7.7 | 11.1
CCC(C)(C(=O)NC1CCCCC1)N(CC1CCCO1)C(=O)c1ccc(=O)[nH]c1 (configuration not stated) | 79.2* | 0.4 | 3.7 | -0.5 | -7.2 | -4.4
COCC1CCN(Cc2c(C(=O)N(C)CCc3ccccc3)nc3c(C)cccn23)C1 (configuration not stated) | -11.6 | -0.2 | 1.1 | -0.9 | x | x
CC(C)CC(=O)N1CCN(Cc2ccncc2)CC1 | 65.2* | 0.1 | -1.9 | -1.4 | 7.7 | 13.9
O=S(=O)(CCN1CCCCC1)Oc1ccccc1 | 57.9* | 0.3 | -7.2 | -0.5 | 7.2 | 18.5
CCN1CCN(CCCOc2ccccc2-c2ccccc2)CC1 | 59.8* | 0.0 | 11.0 | 1.2 | 7.0 | 10.1
Cc1cc2c(o1)c1cnn(CC(=O)N(C)C)c(=O)c1n2C | -4.0 | -0.1 | -2.4 | 0.2 | x | x
O=C(C1CCCN(Cc2cccc([N+](=O)[O-])c2)C1)N1CCCCCC1 (configuration not stated) | 69.5* | -0.1 | 5.3 | -0.1 | 13.3 | 15.6
O=C(NCc1cccc(F)c1)C1CC2CCCN2C12C(=O)Nc1ccccc12 (configuration not stated) | 2.5 | 0.2 | 6.9 | 3.9 | x | x
COc1cccc2cc(-c3ccccc3)c(=O)oc12 | -3.2 | 0.0 | -19.6 | -7.9 | x | x
Cc1nc2c(ccc3nc(NC(=O)Cc4ccccc4)sc32)s1 | 23.5 | 0.0 | -29.7 | -0.9 | x | x
Cc1ccc(C(O)(C(=O)NNc2ccccc2)c2ccc(C)cc2)cc1 | 4.3 | -0.1 | 23.8 | -0.3 | x | x
CC1=C(NCCc2ccccc2)CCC1=O | 60.7* | 0.8 | 6.0 | 0.7 | 14.4 | 8.8
NNC(=O)c1ccc(CS(=O)(=O)c2ccccc2)o1 | -3.7 | -0.2 | -18.7 | -0.1 | x | x
Clc1ccc(CN2CCN(Cc3cccnc3)CC2)cc1 | 84.4* | -0.1 | -5.2 | 0.6 | 8.6 | 11.8
CCOC(=O)CNc1c(-c2ccc(O)cc2)nc2cnccn12 | -2.6 | 0.2 | -6.5 | 0.6 | x | x
CC12CC3CC(C)(C1)CC(C(=O)NNC(N)=S)(C3)C2 | 5.1 | -0.1 | 3.5 | 0.5 | x | x
Cc1ccc(NC(=O)CCNS(=O)(=O)c2ccc3nc(-c4ccccc4)[nH]c3c2)cc1 | -2.6 | -0.2 | 12.1 | 0.4 | x | x
NC(=O)COC(=O)c1ccc(Cl)c(Cl)c1 | 3.1 | 0.1 | 8.7 | -2.1 | x | x
COc1ccccc1/C=C/CN1CCN(Cc2ccccc2)C(CCO)C1 (configuration not stated) | -3.2 | -0.1 | -3.0 | -0.3 | x | x
COc1ccnc(Cn2c(=O)n(C(C)C)c3ncccc32)c1OC | 5.5 | 0.0 | 0.1 | -0.5 | x | x
O=C(c1cccnc1)N1CCN(CC2CC=CCC2)CC1 (configuration not stated) | 70.8* | 0.6 | 5.5 | -0.4 | -6.8 | -4.9
SMILES | MITF primary | FBW7 activator | TEAD-YAP block | GPR151 ag | MITF inh conf | AlphaScreen intf2 | others
c1ccc(CC2(c3ccccc3)CCNC2)cc1 (configuration not stated) | 56.1* | 0.0 | -4.7 | -0.2 | -1.2 | -1.5
CC(C)OCC(O)Cn1c(N2CCCCCC2)nc2c1c(=O)n(C)c(=O)n2C (configuration not stated) | 6.4 | -0.2 | -0.1 | -0.2 | x | x
Nc1cccc2c1C(=O)N(c1ccccc1)C2=O | 52.1* | 0.3 | -6.1 | -0.1 | -0.1 | 9.7
CN1CCC(N(C)CC(O)COCc2ccccc2Cl)CC1 (configuration not stated) | 86.8* | 0.1 | -1.1 | 3.4 | 8.3 | 15.0
COCc1ccc(-c2ccc(OC3CCN(c4nccc(OC)n4)CC3)cc2)cc1 | 3.2 | 0.0 | -5.6 | 2.2 | x | x
Cc1ccc(Cl)cc1N1CCN(S(=O)(=O)c2ccc(F)cc2)CC1 | -5.8 | -0.1 | -2.9 | -0.3 | x | x
CN(C)CCCN(CCCN(C)C)Cc1ccc(F)cc1 | 63.7* | 0.3 | 3.5 | 1.1 | -9.7 | 9.8
COC(=O)CSc1nc2ccccc2n1CC(=O)NC1CCCC1 | 13.1 | 0.1 | 0.2 | -0.6 | x | x
COc1ccc(/C=C2/SC(=S)N(NC(=O)c3ccc([N+](=O)[O-])cc3)C2=O)cc1 | 1.2 | -0.2 | 0.1 | 0.0 | x | x
O=C(/C=C\c1ccccc1)Nc1c2c(nn1-c1cccc(Cl)c1)CSC2 | 66.7* | -0.1 | -2.5 | 2.0 | 9.6 | -1.0
Cc1ccc(C(C)C)cc1OCCOCCN1CCNCC1 | 70.6* | -0.2 | -7.5 | 0.4 | 11.5 | -0.2
CC1CCCC(N2CCN(C(=O)c3cccc(Cl)c3)CC2)C1 (configuration not stated) | 50.9* | 0.0 | -3.8 | 1.0 | -3.3 | -1.7
COc1cc(CN(C)CCN(C)C)cc([N+](=O)[O-])c1O | 56.2* | 0.0 | -0.9 | 0.8 | 10.1 | 12.4
COCCOC(=O)c1c(C)oc2ccc(OCc3ccccc3Cl)cc12 | 6.4 | 0.2 | 1.8 | -0.3 | x | x
Cc1cccc(-n2nc([N+](=O)[O-])c(=Nc3cccc(Cl)c3)n2O)c1 | 55.9* | 0.4 | 16.4 | -0.3 | 0.3 | -0.4
CCCCc1ccc(C2=N/C(=C\c3ccc(C)cc3)C(=O)O2)cc1 | -6.0 | -0.1 | -3.9 | -0.3 | x | x
O=C(NC1CCCCC1)N1CCN2C(=O)[C@H]3CCCN3C(=O)[C@H]2C1 | 78.8* | 0.4 | -0.5 | -0.1 | 73.2* | 0.8 | AS interf DR=>6.48
O=C(NC1CC1)c1ccnc(-c2cccs2)c1 | 65.5* | 0.1 | -15.4 | -0.4 | 11.5 | 6.2
COCCNC(=O)c1ccc(-c2ccccc2C)nc1NC(C)=O | 26.6 | 0.4 | -4.4 | 3.6 | x | x
CCC(C)NC(=O)c1ccc(C)cc1C (configuration not stated) | -6.1 | -0.2 | -2.1 | -1.3 | x | x
CCC(C)NCCOc1ccc(Br)cc1 (configuration not stated) | 75.7* | -0.1 | 3.6 | -0.7 | -13.9 | 0.6
CC(=O)C1C(c2ccc(N(C)C)cc2)c2c(n[nH]c2C)CC1(C)O (configuration not stated) | -75.0 | -0.1 | 7.6 | -0.4 | x | x
COc1ccccc1NC(=S)NCCCn1ccnc1 | 78.5* | -0.1 | 6.2 | 0.7 | -0.9 | 2.0
COc1ccc(C(=O)Nc2cc(=O)n(C)c(=O)n2C)cc1 | 2.3 | -0.3 | -4.1 | 3.8 | x | x
O=C(O)C1(c2ccccc2)CCN(S(=O)(=O)c2ccccc2)CC1 | 15.8 | 0.1 | -2.1 | -1.4 | x | x

Bioassay records as filed in PubChem BioAssay.
